Laboratory results taken from PubChem BioAssay (Tox21).
“And” between values parts separate entries of the source, which are not always exact repeats. Equal values may be shown once. Records with an inconclusive call do not appear. A call without a number means that no potency is given here. The source made the active and inactive calls. Calls follow the shape of the dose curve; as a rule, active = well fitted activation curve with a large enough effect in the repeat runs; inconclusive = weak or mixed curves; inactive = no such curve, though single readings can be large or run the other way.

Test: qHTS assay for small molecules that induce genotoxicity in human embryonic kidney cells expressing luciferase-tagged ATAD5 (AID 651632); also: nearly all actives have a fitted effect of over 15% in size
Conditions: HEK293T ATAD5-luciferase induction, 16 h; series mostly up to 83.3 µM
From the text: U.S. Tox21 Program National Center for Advancing Translational Sciences [NCATS] NIH Chemical Genomics Center [NCGC] U.S. Environmental Protection Agency [EPA] National Institutes of Environmental Health Sciences [NIEHS] National Toxicology Program [NTP] U.S. Food and Drug Administration [FDA] Tox21 Assay Overview: As cancer cells divide rapidly and during every cell division they need to duplicate their genome by DNA replication. The failure to do so results in the cancer cell death. Based on this concept, many chemotherapeutic agents were developed but have limitations such as low efficacy and severe side effects etc. A new cell based assay was developed to find the compounds that effectively block DNA replication either by directly damaging DNA or by inhibiting other cellular mechanisms. Enhanced Level of Genome Instability Gene 1 (ELG1; human ATAD5) protein levels increase in response to various types of DNA damage. Using a luciferase reporter-gene tagged with ATAD5, a cell-based assay [developed by Kyungjae Myung, NHGRI, NIH] was used to measure the induction of ATAD5 in human embryonic kidney cells (HEK293T). So, increase in luciferase activity can be used to identify the compounds that cause genetic stress.
Tox21 Assay Protocol Summary: For genotoxicity screening, 2,000 cells in 5 uL/well were dispensed into white, solid-bottom 1536-well plates using a Multidrop Combi (Thermo Scientific) dispenser. Following transfer of 23 nL compound or DMSO vehicle by a pin tool, the plates were incubated 16 hr at 37C and 5% CO2. 5 ul Amplite (AAT Bioquest, Inc.) was then added to each plate and following 30 min incubation at room temperature, luciferase activity was quantified on a ViewLux CCD-based plate reader.
Potency is read from the fitted curve at half-maximal effect.

| SMILES | Potency |
| --- | --- |
| O=C(O)c1cc(I)cc(I)c1I | inactive |
| O=C(O)c1cc(Cl)ccc1Cl | inactive |
| CCC(C)Cl (stereo not given) | inactive |
| OC[P+](CO)(CO)CO | inactive |
| O=[N+]([O-])c1cc(Cl)c(Cl)cc1Cl | inactive |
| CCC1CCC(=O)O1 (stereo not given) | inactive |
| CCOC(=O)c1cn2nc(OP(=S)(OCC)OCC)cc2nc1C | inactive |
| O=P(OCC(Br)CBr)(OCC(Br)CBr)OCC(Br)CBr (stereo not given) | inactive |
| CCCN(CCC)C(=O)Cc1c(-c2ccc(Cl)cc2)nc2ccc(Cl)cn12 | inactive |
| O=[N+]([O-])O[C@H]1CO[C@H]2[C@@H]1OC[C@H]2O[N+](=O)[O-] | inactive |
| O=C(Cc1ccccc1)c1ccccc1 | inactive |
| O=C([O-])c1ccccn1.O=C([O-])c1ccccn1.O=C([O-])c1ccccn1.[Cr+3] | inactive |
| CCCCCBr | inactive |
| CC(C)(C)NCC(O)c1ccccc1Cl (stereo not given) | inactive |
| CN[C@@H](C)[C@H](O)c1ccccc1 | inactive |
| Nc1ccccc1C(=O)OCCc1ccccc1 | 1.09 µM (active) and 433 nM (active) |
| CC(C)(C)CC(C)(C)c1ccc(O)cc1 | inactive |
| CCCCCCCCCCCC[N+](C)(C)CCOc1ccccc1 | inactive |
| CCC(C)(C)c1ccc(O)c(C(C)(C)CC)c1 | inactive |
| CCCCOC(=O)CCC(=O)OCCCC | inactive |

| SMILES | Potency |
| --- | --- |
| Cc1cnc(C2=NC(C)(C(C)C)C(=O)N2)c(C(=O)O)c1 (stereo not given) | inactive |
| COC1=CC(=O)O[C@@H](/C=C/c2ccc3c(c2)OCO3)C1 | inactive |
| C=CCc1ccccc1O | inactive |
| O=C(O)C(Cl)(Cl)Br | inactive |
| CC(C)(C)N(NC(=O)c1ccc(Cl)cc1)C(=O)c1ccccc1 | inactive |
| C[N+](C)(C)CCOC(=O)C(O)(c1ccccc1)c1ccccc1 | inactive |
| CC(=O)OC(c1ccccc1)C(Cl)(Cl)Cl (stereo not given) | inactive |
| C[N+]1(CCC(C(N)=O)(c2ccccc2)c2ccccc2)CCCCC1 | inactive |
| c1ccc2sc(SNC3CCCCC3)nc2c1 | inactive |
| CCCCC(CC)COC(=O)c1c(Br)c(Br)c(Br)c(Br)c1C(=O)OCC(CC)CCCC (stereo not given) | inactive |
| C=CC(=O)OCC | inactive |
| C1CS1 | inactive |
| CC(O)CN1CCN(CC(=O)[O-])CCN(CC(=O)[O-])CCN(CC(=O)[O-])CC1.[Gd+3] (stereo not given) | inactive |
| C[N+](C)(C)CC1CO1 (stereo not given) | inactive |
| O=C(NCNC(=O)NC1C(=O)NC(=O)N1CO)NC1C(=O)NC(=O)N1CO (stereo not given) | inactive |
| CCC1(CC)C(=O)NC(=O)NC1=O | inactive |
| C[C@H]1[C@@H]2Cc3ccc(O)cc3[C@@]1(C)CCN2C | inactive |
| C[C@H](N)[C@H](O)c1ccc(O)c(O)c1 | inactive |
| COC1CC(=C(c2cccs2)c2cccs2)C[N+](C)(C)C1 (stereo not given) | inactive |
| O=S(=O)(Cl)Cl | inactive |
